Here are results for eleven compounds from PubChem BioAssay (NCATS).

Test [1] in a line: qHTS assay for small molecule disruptors of the mitochondrial membrane potential - 1 hr assay (AID 651754; calls by dose curve; note: % is set by controls: 0 for no effect and ±100 for the full control effect; nearly all actives have a fitted effect of over 35% in size). The procedure, abridged:
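In this qHTS format, a 1 hr compound treatment of HepG2 cells precedes Mito-MPS staining, and membrane potential is judged from aggregate (red) against monomer (green) fluorescence intensity.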

Test [2] in a line: qHTS assay for small molecule disruptors of the mitochondrial membrane potential - 5 hr assay (AID 651755; calls by dose curve; note: % is set by controls: 0 for no effect and ±100 for the full control effect; nearly all actives have a fitted effect of over 40% in size). The essentials: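 Seed HepG2 overnight, add compound, incubate 5 hr at 37C and 5% CO2, stain 30 min with Mito-MPS, then measure monomer (490/535 nm) and aggregate (540/590 nm) fluorescence.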
The target in test [3] is Tumor necrosis factor (Homo sapiens) (UniProt P01375). Put plainly: qHTS assay to identify small molecules that stimulate Tumor Necrosis Factor-alpha (TNF-alpha) secretion (AID 651757; active = well fitted curve in the direction sought with a large enough effect in the signal ratio; the % refers to the signal ratio; note: 0% is about no effect). The essentials:
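Using 3000 THP-1 cells per well, compounds and controls were applied for 17 hrs at 37 C. Detection followed with two labeled anti-TNF-alpha antibodies (cryptate donor, XL665 acceptor) for 3 hr at room temperature, measured by TR-FRET.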

Test [4] is described as follows: qHTS assay for environmental chemicals that activate the Aryl hydrocarbon Receptor (AhR) signaling pathway (AID 651777). Note: % of control where 0% means no effect; nearly all actives have a fitted effect of over 15% in size. To be noted: 1A2-DRE human hepatoma cells, luciferase, 24 h; stronger effect = higher value. The procedure, abridged:
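Following a 24 hr incubation with test chemicals at 37 C and 5% CO2, 1A2-DRE human hepatoma cells received One-Glo reagent; after 30 min at room temperature, luciferase output reflected CYP1A2 induction via AhR.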

For test [5], the target named is Peroxisome proliferator-activated receptor alpha (Homo sapiens) (UniProt Q07869). Nature of the test: qHTS assay for small molecule agonists of the peroxisome proliferator-activated receptor alpha (PPARalpha) signaling pathway (AID 651778). For max response: % of control where 0% means no effect. Note: potency is the fitted concentration of half-maximal effect. To be noted: PathHunter PPARalpha complementation, chemiluminescence, 6 h; max response: stronger effect = higher value. The procedure, abridged: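 Cells plated at 2,000/well and held overnight at 37 C, 5% CO2, then compound added by pin tool for 6 hr; after PathHunter detection reagent and 60 min at room temperature, chemiluminescence from enzyme complementation was read.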

Test [6] has as its target Nuclear receptor ROR-gamma (Homo sapiens) (UniProt P51449). Nature of the test: qHTS assay for small molecule antagonists of the retinoid-related orphan receptor gamma (ROR-gamma) signaling pathway (AID 651802).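 Note: luciferase reporter luminescence driven by ROR response element; series mostly up to about 92 µM; % is set by controls: 0 for no effect and ±100 for the full control effect; nearly all actives have a fitted effect of over 60% in size.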 The procedure, abridged: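 Doxycycline-induced reporter activity in engineered CHO cells (TET-inducible ROR, RORE-LUC) was measured by luminescence after 16hr compound exposure at 37C.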

A short description of test [7]: qHTS assay for small molecule agonists of the antioxidant response element (ARE) signaling pathway measured by Nrf2-dependant transcriptional activity (AID 720636; active = well fitted curve in the direction sought with a large enough effect in the repeat runs; an effect the other way counts as inactive or inconclusive;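 note: HepG2 cells with an ARE-driven luciferase reporter; % of control where 0% means no effect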). The essentials: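 ONE-Glo luminescence, read 30 min after reagent addition at room temperature, reflected ARE reporter activity in HepG2 cells that had been incubated with compound for 16 hr at 37 C in 1% dialyzed FBS.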

Test [8] in a line: qHTS assay for small molecule antagonists of the retinoid-related orphan receptor gamma (ROR-gamma) signaling pathway - cell viability counter screen (AID 720652; active = well fitted curve in the direction sought with a large enough effect in the repeat runs; an effect the other way counts as inactive or inconclusive;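 note: series mostly up to about 92 µM; compound exposure lasted 16 hr before ATP read; % is set by controls: 0 for no effect and ±100 for the full control effect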). The procedure, abridged:
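ATP-based viability readout in the ROR-gamma reporter CHO cells after 16 hr compound exposure under doxycycline induction.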

A short description of test [9]: qHTS assay for small molecule agonists of the antioxidant response element (ARE) signaling pathway measured by Nrf2-dependant transcriptional activity - cell viability counter screen (AID 720653; active = well fitted curve in the direction sought with a large enough effect in the repeat runs; an effect the other way counts as inactive or inconclusive; note: % is set by controls: 0 for no effect and ±100 for the full control effect). To be noted: ARE-bla HepG2 viability, CellTiter-Glo ATP luminescence, 16 h; stronger effect = lower value. The essentials:
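ARE-bla HepG2 cells (2,000/well) rested 5 hrs at 37C/5% CO2, then exposed to compounds in DMSO for 16 hrs. Viability was read in the same wells as intracellular ATP by luminescence, 30 min at room temperature after reagent addition.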

A short description of test [10]: qHTS Assay for Identifying Gametocytocidal Compounds (AID 743244).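 For max response: % is set by controls: 0 for no effect and ±100 for the full control effect; actives lower the fluorescent signal which means gametocytes are killed.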 Note: potency is the fitted concentration of half-maximal effect. To be noted: P. falciparum 3D7 stage III-V gametocytes, alamarBlue, 72 h; max response: stronger effect = lower value. The essentials: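 Stage III–V gametocytes of P. falciparum 3D7 were seeded at 20,000 cells/well onto pre-dispensed compounds. After 72 h, 37 °C, 5% CO2, alamarBlue was added for another 24 h.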

Test [11] in a line: qHTS assay for cell viability of HEK293 cells (AID 743288). Note: % is set by controls: 0 for no effect and ±100 for the full control effect; nearly all actives have a fitted effect of over 50% in size. Particulars: ATP luminescence (CellTiter-Glo), 18 h, stronger effect = lower value. The essentials: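 Readout is luciferase-coupled ATP content (CellTiter-Glo luminescence, 30 min room temperature) as a measure of metabolically competent cells. Parental HEK293 cells were plated 5 h or more before compound addition, then treated 18 h at 37 C.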

Test [12] is described as follows: qHTS assay for cell viability of the p53RE-bla HCT-116 cell line (AID 743292). Note: % is set by controls: 0 for no effect and ±100 for the full control effect; nearly all actives have a fitted effect of over 55% in size. The procedure, abridged: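 After plating at 4,000 cells per well and a 5 h rest at 37 C, HCT-116 cells carrying p53RE-bla received test chemicals in DMSO. Sixteen hours later at 37 C, CellTiter-Glo was added and luminescence recorded following 30 min at room temperature.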
Test [13] addresses Tyrosine-protein kinase Yes (Homo sapiens) (UniProt P07947). Nature of the test: qHTS for small molecule inhibitors of Yes1 kinase: Primary Screen (AID 686947). Note: nearly all actives have a fitted effect of over 60% in size. Note: potency is the fitted concentration of half-maximal effect. The procedure, abridged: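 In this qHTS format, inhibition is expressed relative to DMSO controls with enzyme (maximum) and without enzyme (minimum). The 60 min room-temperature reaction uses 0.1 mM ATP, with ADP detected by luminescence.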

Test [14] is described as follows: qHTS for small molecule inhibitors of Yes1 kinase: Counter Assay (AID 686950).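 Note: no kinase present so only ADP-Glo detection of a fixed ADP amount is tested; luminescence from ADP-Glo reporting ADP in a fixed ATP and ADP mixture; series mostly up to about 77 µM; 0% = DMSO wells with ATP plus ADP and -100% = ATP-only wells without ADP.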 The essentials:
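Measuring interference with ADP-Glo, the assay ran 60 min at room temperature on an ATP/ADP mix lacking enzyme. Values were normalized to ATP-plus-ADP (maximum) and ATP-only (minimum) DMSO controls.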

Values joined by “and” are separate entries in the source; they are usually repeats but may differ in a detail not shown here. Equal values may be shown once. Unmarked numbers belong to inactive results. Records with an inconclusive call do not appear. Active and inactive are the calls of the source. Unless noted, calls come from the whole dose curve; as a rule, active = well fitted curve in the direction sought with a large enough effect; inconclusive = small, poorly fitted or top-dose-only effect, or another doubt; inactive = no such curve, though single readings can be large; an effect the other way counts as inactive or inconclusive.

Chain of Tumor necrosis factor (Homo sapiens) (P01375 whole entry, looked up): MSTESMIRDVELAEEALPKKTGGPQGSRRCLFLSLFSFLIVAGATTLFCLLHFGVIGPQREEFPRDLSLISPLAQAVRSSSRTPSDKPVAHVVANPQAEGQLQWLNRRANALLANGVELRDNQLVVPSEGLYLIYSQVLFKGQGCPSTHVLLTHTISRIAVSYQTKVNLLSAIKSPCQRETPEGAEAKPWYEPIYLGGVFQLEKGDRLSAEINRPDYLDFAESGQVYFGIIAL
Chain of Tyrosine-protein kinase Yes (Homo sapiens) (P07947 whole entry, looked up): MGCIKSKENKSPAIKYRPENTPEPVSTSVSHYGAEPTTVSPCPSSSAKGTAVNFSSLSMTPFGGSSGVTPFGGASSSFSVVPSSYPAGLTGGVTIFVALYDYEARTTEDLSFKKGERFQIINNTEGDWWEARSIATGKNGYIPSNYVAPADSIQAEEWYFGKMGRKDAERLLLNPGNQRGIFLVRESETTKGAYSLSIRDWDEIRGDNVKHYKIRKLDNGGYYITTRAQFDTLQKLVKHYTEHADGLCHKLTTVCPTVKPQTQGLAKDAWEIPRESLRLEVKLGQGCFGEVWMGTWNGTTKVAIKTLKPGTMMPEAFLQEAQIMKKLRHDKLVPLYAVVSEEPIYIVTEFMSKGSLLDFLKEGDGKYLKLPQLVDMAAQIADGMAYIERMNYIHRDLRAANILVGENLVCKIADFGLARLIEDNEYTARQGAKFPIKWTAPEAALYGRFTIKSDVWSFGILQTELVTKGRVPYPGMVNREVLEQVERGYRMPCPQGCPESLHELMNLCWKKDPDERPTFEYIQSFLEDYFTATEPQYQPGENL
Chain of Peroxisome proliferator-activated receptor alpha (Homo sapiens) (Q07869 whole entry, looked up): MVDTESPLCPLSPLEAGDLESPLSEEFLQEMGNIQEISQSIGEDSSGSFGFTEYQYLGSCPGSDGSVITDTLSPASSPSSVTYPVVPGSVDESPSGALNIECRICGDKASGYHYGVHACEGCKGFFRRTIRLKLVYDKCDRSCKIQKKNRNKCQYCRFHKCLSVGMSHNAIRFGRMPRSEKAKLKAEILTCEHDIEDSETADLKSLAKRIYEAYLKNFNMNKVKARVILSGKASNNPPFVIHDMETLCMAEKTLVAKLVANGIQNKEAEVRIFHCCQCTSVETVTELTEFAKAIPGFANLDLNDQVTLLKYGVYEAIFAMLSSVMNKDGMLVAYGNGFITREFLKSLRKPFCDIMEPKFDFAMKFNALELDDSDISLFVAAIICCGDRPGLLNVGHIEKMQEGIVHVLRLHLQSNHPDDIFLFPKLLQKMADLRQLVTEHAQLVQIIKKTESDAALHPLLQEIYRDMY
Chain of Nuclear receptor ROR-gamma (Homo sapiens) (P51449 whole entry, looked up): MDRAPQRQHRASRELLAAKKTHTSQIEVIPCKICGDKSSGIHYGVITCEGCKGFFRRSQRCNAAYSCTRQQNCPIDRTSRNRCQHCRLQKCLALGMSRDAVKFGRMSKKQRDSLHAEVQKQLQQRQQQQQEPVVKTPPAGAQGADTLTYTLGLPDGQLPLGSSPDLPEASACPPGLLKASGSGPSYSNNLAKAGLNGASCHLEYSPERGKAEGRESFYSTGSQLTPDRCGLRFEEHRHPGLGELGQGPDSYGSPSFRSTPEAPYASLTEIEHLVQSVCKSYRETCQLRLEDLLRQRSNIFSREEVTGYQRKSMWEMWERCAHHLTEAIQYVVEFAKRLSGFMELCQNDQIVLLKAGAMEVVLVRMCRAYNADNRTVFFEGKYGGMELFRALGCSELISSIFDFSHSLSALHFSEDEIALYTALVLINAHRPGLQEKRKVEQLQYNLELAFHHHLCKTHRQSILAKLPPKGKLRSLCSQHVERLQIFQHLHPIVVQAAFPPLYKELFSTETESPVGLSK

As to `Nc1ccn([C@H]2CS[C@@H](CO)O2)c(=O)n1`, the call in test [1], in test [2], in [3], in [6], in test [7] and in test [8] was inactive. Besides, the result in test [12] was inactive. Also, the activation in [4] is 0.73%. Further, the max response was -3.53% in test [5]; 4.54% in test [9]; 6.99% and 7.67% in test [10]; -4.28% in test [11].

For the compound `CCCCC/C=C\C/C=C\CCCCCCCC(=O)O`, the result in test [1], in test [2], in test [3], in test [6], in test [7] and in test [8] was inactive. In addition, in test [12], the compound was classed as inactive. In addition, in test [4], the activation is 0.916% and -0.698%. Further, the Potency in test [5] was 44.7 µM (active) and 28.2 µM (active). For the same compound, the max response in [9] was -8.45% and -16.5%; in test [10], 0.52%; in test [11], -9.3% and -9.38%.

`CN(NC(=O)CC(=O)NN(C)C(=S)c1ccccc1)C(=S)c1ccccc1`: the Potency result in test [13] is “inactive”. Besides, in [14], the call was inactive.

For `CCC1(O)CC2CN(CCc3c([nH]c4ccccc34)[C@@](C(=O)OC)(c3cc4c(cc3OC)N(C=O)[C@H]3[C@](O)(C(=O)OC)[C@H](OC(C)=O)[C@]5(CC)C=CCN6CC[C@]43[C@@H]65)C2)C1` (some centres undefined), the Potency result in [13] is “inactive”. Moreover, the result in [14] was inactive. In addition, in test [10], the max response is -18.4%.

As to `CCOC(C)=O`, the compound was called inactive in [1], in [2], in test [3], in [6], in [7] and in test [8]. Further, the compound was called inactive in [12]. Moreover, the max response was 6.06% in test [5], 1.62% in [9], 12.9% in test [10] and 2.28% in test [11].

Consider `O=C(O)CN(CCN(CC(=O)O)CC(=O)O)CC(=O)O`, for which the activation in [4] was 2.06% and 1.21%. The max response in [5] was 2.01% and 0.29%; in [9] it was 14.1% and -8.31%; in test [11] it was -9.23% and -6.76%. The outcome in [7] and in test [12] was inactive.

Regarding `CC[C@@H](C(=O)O)C1CC[C@H](C)C([C@@H](C)[C@H](O)[C@H](C)C(=O)[C@H](CC)C2O[C@]3(C=C[C@@H](O)[C@]4(CC[C@@](C)(C5CC[C@](O)(CC)[C@H](C)O5)O4)O3)[C@H](C)C[C@@H]2C)O1` (some centres undefined), the Potency result in test [13] was “inactive”. Further, the call in [14] was inactive.

In the case of `CCCCCCCCCCCCCCCCCCOP(=O)([O-])OC1CC[N+](C)(C)CC1`, the Potency entry in test [13] is “inactive”. The result in test [14] was inactive. Moreover, in test [10], the max response was 13.1%.

As for `NC(=O)Nc1cc(-c2ccc(CN3CCOCC3)c(F)c2)sc1C(=O)N[C@H]1CCCNC1`, the Potency was 0.2 nM (active) in test [13] and 18.7 µM (active) in [10]. In addition, the outcome in test [14] was inactive.

On to `CCC1(Cc2ccc(N)cc2)CCC(=O)NC1=O` (centres undefined), for which the Potency result in test [13] was “inactive”. In [14], the call was inactive. Further, the max response in test [10] is 9.55%.

Regarding `CC1=CCC(C(C)(C)O)CC1` (centres undefined), the activation in test [4] is 0.596%. For the same compound, the max response in test [5] is -2.04%; in test [9], 3.37%; in test [10], -0.0478%; in test [11], -13.3%. The compound was classed as inactive in test [7] and in test [12].
